Hits are enriched below; roughly 3% of the tested compounds scored in any of these assays.
USP1-UAF1 inh – inhibitors of human USP1/UAF1 deubiquitinase; AID 743255; 390,000 compounds, 0.23% hits; Potency, µM (highest dose often 57.1 µM), usual class: inhibitors; O94782; recombinant USP1/UAF1, Ub-Rhodamine cleavage fluorescence; note: nearly all actives have a fitted effect of over 60% in size
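USP1/UAF1 complex (1 nM) preincubated 15 min at room temperature with compound, then Ub-Rho substrate (150 nM final) added. Kinetic fluorescence at 480/540 nm over 6 reads at 60 s intervals; 50 mM HEPES pH 7.8, 0.5 mM EDTA, 0.1 mg/ml BSA, 1 mM TCEP, 0.01% Tween-20.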
PLK1 PBD inh – PLK1 (human) polo-box domain binding inhibition; P53350; Plk1 PBD binding of FITC phosphopeptide, fluorescence polarization; 360,000 compounds, 2.8% hits; Potency, µM, hits mostly inhibitors; note: series mostly up to about 57 µM; nearly all actives have a fitted effect of over 65% in size
PTAP TSG101 blk – blocks PTAP/TSG101 interaction to inhibit HIV-1 budding; Q99816; Fluorescence polarization, FITC-PTAP peptide / Tsg101 binding; Potency, µM (top dose mostly 115 µM), hits mostly inhibitors; 340,000 tested, under 10 active; active = well fitted inhibition curve with a large enough effect in the main read-out, with a control signal flat, not every such curve was filed as active; inconclusive = small, poorly fitted or top-dose-only effect, or effect the other way, or a change in a side signal; inactive = no such curve, though single readings can be large or run the other way
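FP read-out: FITC-PTAP peptide, 50 nM final, binding Tsg101 binding domain, 10 uM final; 20 min, r.t.; 10 mM HEPES pH 7.5, 0.15 M NaCl, 0.01% Tween 20, 3 mM EDTA, 0.1 mM TCEP.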
KAT2A inh – blocks human GCN5L2 histone acetyltransferase; GCN5L2 HAT assay, ThioGlo1 CoA-SH fluorescence; Potency, µM (series often up to 58.9 µM), hits mostly inhibitors; 390,000 compounds, 0.21% hits; AID 504327
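Preincubate 20nM GCN5L2 with compound 15 min, RT → add 50uM ThioGlo1 + 75uM H3(1-25) + 70uM acetyl-CoA → read fluorescence 0 and 20 min. Primary qHTS; fluorescent artifacts likely.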
VDR inhibitor – inhibitors of human vitamin D receptor | VDR-SRC2-3 peptide fluorescence polarization, 2 h | 400,000 compounds, 0.93% hits | P11473 | AID 504847 | Potency, µM, usual class: inhibitors
Target sequence (P11473 whole entry, looked up): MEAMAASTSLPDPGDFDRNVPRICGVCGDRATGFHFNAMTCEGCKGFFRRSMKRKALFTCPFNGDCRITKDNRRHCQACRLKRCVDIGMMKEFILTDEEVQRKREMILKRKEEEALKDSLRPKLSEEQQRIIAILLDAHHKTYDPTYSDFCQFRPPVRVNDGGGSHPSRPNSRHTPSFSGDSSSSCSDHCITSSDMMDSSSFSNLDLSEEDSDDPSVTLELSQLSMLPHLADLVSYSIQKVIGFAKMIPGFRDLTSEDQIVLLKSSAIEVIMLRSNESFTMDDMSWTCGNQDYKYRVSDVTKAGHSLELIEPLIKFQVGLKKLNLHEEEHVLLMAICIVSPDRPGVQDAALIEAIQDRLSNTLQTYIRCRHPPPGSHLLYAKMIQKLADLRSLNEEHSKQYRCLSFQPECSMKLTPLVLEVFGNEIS
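Two reagent solutions held at 4 deg C in the dark were dispensed, compounds pinned at 23 nl, and the mixture incubated 2 h at room temperature. Read-out: fluorescence polarization of VDR–SRC2-3 peptide binding.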
Each line names hits and unclear results; the compound was inactive in the other large screens; ! = repeats disagree. Unless noted, calls come from the whole dose curve; as a rule, active = well fitted curve in the direction sought with a large enough effect; inconclusive = small, poorly fitted or top-dose-only effect, or another doubt; inactive = no such curve, though single readings can be large; an effect the other way counts as inactive or inconclusive.

CCOCCCN1C(=O)C(=O)N(CC(=O)N2c3ccccc3NC(=O)CC2C)C1=O (stereo unspecified)	none
CC(OCc1ccccc1)C(NC(=O)OC(C)(C)C)C(=O)NC1COC2CC(n3cc(F)c(=O)[nH]c3=O)OC12 (stereo unspecified)	none (no result: USP1-UAF1 inh, PLK1 PBD inh, PTAP TSG101 blk, KAT2A inh)
NC(N)=NC(N)=Nc1ccc(O)cc1	none
CCc1ccc(NC(=O)c2sc(-n3nc(C)c(CCC(C)C)c3C)nc2C)cc1	none (no result: PLK1 PBD inh, PTAP TSG101 blk)
CCN(CC(=O)Nc1ccc(OC)cc1)C(=O)c1ccc([N+](=O)[O-])cc1	PLK1 PBD inh 6.7µM, VDR inhibitor inconclusive
CCOC(=O)CSc1nnc(C)c(=O)[nH]1	none
Cc1ccc(C)c(N2N=C(C(=O)Nc3cccnc3)CCC2=O)c1	none
CCOC(=O)C1=C(C)NC(C)=C(C(=O)OCC)C1c1ccccc1C=CC(=O)OC(C)(C)C	none (no result: USP1-UAF1 inh, PLK1 PBD inh, PTAP TSG101 blk)
CCC(Sc1nc2ncccc2[nH]1)C(=O)Nc1ccccc1F (stereo unspecified)	none (no result: PLK1 PBD inh, PTAP TSG101 blk)
O=C1CCCC(O)=C1C(C#Cc1ccccc1)C1=C(O)CCCC1=O	PLK1 PBD inh 2.4µM, VDR inhibitor inconclusive
Cc1cc(NC(=O)C2CC2)ncc1NC(=O)c1ccccn1	PLK1 PBD inh 27µM
CCCCN1CC(=O)N2[C@H]3c4cc(OC)ccc4OC[C@@H]3[C@H](C(=O)OCC)[C@]2(C)C1=O	none
CCOC(=O)C1CCCN(C(=O)CCNS(=O)(=O)c2ccc3c(c2)CCC(=O)N3)C1 (stereo unspecified)	PLK1 PBD inh 17µM, VDR inhibitor inconclusive
COc1ccc(C[C@H]2CN3C(=NC[C@@H]3Cc3ccc(O)cc3)N2C[C@H](C)NC(=O)CCC2CCCCC2)cc1	none
Cc1c(C(=O)N2CCOCC2)c(S(=O)(=O)Nc2ccccc2F)c(C)n1C	none
O=C1Nc2ccccc2C1=Nc1ccc(Br)cc1	VDR inhibitor 22µM
CC1CC(C)CN(C(=O)COC(=O)Cc2ccc(Cl)cc2)C1 (stereo unspecified)	none
CCCCOc1ccc(Nc2cc(Cl)ccc2C(=O)O)cn1	PLK1 PBD inh 23.8µM
O=Cc1s/c(=N\S(=O)(=O)c2ccccc2)n(CCCCl)c1Cl	PLK1 PBD inh 4.7µM, VDR inhibitor 22µM
Cc1ccccc1-c1cc(C(=O)Nc2sc(C(=O)OC(C)C)c(C)c2C#N)c2ccccc2n1	USP1-UAF1 inh inconclusive, PLK1 PBD inh 11µM, VDR inhibitor inconclusive
COc1cccc2nc3cc(C)c(C)cc3nc12	USP1-UAF1 inh inconclusive, PLK1 PBD inh 17µM, VDR inhibitor 22µM
CCCSc1nc2c(c(=O)[nH]c(=O)n2C)n1CC(O)COc1ccccc1 (stereo unspecified)	none
COc1ccc(S(=O)(=O)N[C@H]2CC[C@H](CCNC(=O)c3ccccc3F)O[C@@H]2CO)cc1	none (no result: USP1-UAF1 inh, PTAP TSG101 blk, KAT2A inh, VDR inhibitor)
CCC(C)c1c(NS(=O)(=O)c2ccc(C)cc2)o[nH]c1=O (stereo unspecified)	none (no result: KAT2A inh)
Cc1ccccc1CNC(=O)c1ccc2c(c1)N(Cc1ccccc1)CCS2	none (no result: PLK1 PBD inh, PTAP TSG101 blk)
COc1cc(CO)ccc1OCc1nnnn1-c1ccc(C)cc1	PLK1 PBD inh 17µM, VDR inhibitor inconclusive
CC(=O)NC1C(=O)N(CCN2CCOCC2)c2ccc(Br)cc21 (stereo unspecified)	VDR inhibitor inconclusive
COC(=O)c1c(-c2cccs2)csc1NC(=O)COc1c(C)ccc(C)c1C	KAT2A inh inconclusive, VDR inhibitor 22µM (no result: PLK1 PBD inh, PTAP TSG101 blk)
S=C(NCCCc1cnc[nH]1)NCCCN(Cc1ccc(Cl)cc1)c1ncc(Br)cn1	none (no result: USP1-UAF1 inh, PLK1 PBD inh, PTAP TSG101 blk, KAT2A inh)
CO[C@]12C(COC(N)=O)C3=C(C(=O)C(C)=C(N)C3=O)N1CC1NC12 (stereo partly specified)	none (no result: USP1-UAF1 inh, PLK1 PBD inh, PTAP TSG101 blk)
COc1ccccc1NC(=O)CC(=O)c1ccccc1	PLK1 PBD inh 30µM, VDR inhibitor inconclusive
O=C(O)c1ccc2c(c1)C(=O)N(c1cccc(C(=O)/C=C/c3ccccc3)c1)C2=O	PLK1 PBD inh 42µM, VDR inhibitor inconclusive
CCN(CC)C(=O)[C@H]1C[C@H](CC(=O)NC(C)(C)C)C(=O)N2CCc3c([nH]c4cc(-c5ccco5)ccc34)[C@]12C	USP1-UAF1 inh inconclusive
COc1ccc(/C=C2\CCC(C3CCCC3)C2=O)cc1Cn1cccn1 (stereo unspecified)	none
CCOC(=O)C1C(=O)NC(SCC(=O)OC)=C(C#N)C1c1ccccc1OCC (stereo unspecified)	none (no result: KAT2A inh)
c1ccc(CCc2nc3ccccc3[nH]2)cc1	none
COC(=O)c1nc(NC(=O)c2ccc(Br)cc2)n[nH]1	PLK1 PBD inh 23.8µM (no result: KAT2A inh)
COc1ccc(-c2nc(CSCC(=O)NCC3CCCO3)c(C)o2)cc1OC (stereo unspecified)	none
Cc1cc(C)c2nc(N3C(=O)C(O)=C(C(=O)c4ccco4)C3c3ccco3)sc2c1 (stereo unspecified)	PLK1 PBD inh 10.6µM, KAT2A inh inconclusive, VDR inhibitor inconclusive
Cc1ccc(C(=O)N/C(=C\c2ccc(-c3ccccc3[N+](=O)[O-])o2)C(=O)NCCCN(C)C)cc1	USP1-UAF1 inh 28µM, PLK1 PBD inh inconclusive
CC[C@]12c3[nH]c4cc(-c5ccco5)ccc4c3CCN1C(=O)[C@@H](CC(=O)NCCC1=CCCCC1)C[C@@H]2C(=O)N1CCN(C(=O)C2CC2)CC1	PLK1 PBD inh 21µM, VDR inhibitor inconclusive
CCNc1ncnc2c1cnn2C1CCCCO1 (stereo unspecified)	none (no result: KAT2A inh)
CC(C)(C)c1ccc(S(=O)(=O)/N=C2\C=C(NS(=O)(=O)c3ccccc3)C(=O)c3ccccc32)cc1	USP1-UAF1 inh inconclusive, PLK1 PBD inh 13µM, KAT2A inh inconclusive, VDR inhibitor inconclusive
CCCCCC(=O)NNC(=S)NC(=O)c1ccc([N+](=O)[O-])cc1	PLK1 PBD inh 11µM, KAT2A inh inconclusive, VDR inhibitor inconclusive
Nc1nc2c(s1)COc1ccccc1-2	PLK1 PBD inh 18.9µM, VDR inhibitor inconclusive
CC1CCC(C(C)C)C(P(=O)(c2ccccc2)c2ccccc2)C1 (stereo unspecified)	none (no result: USP1-UAF1 inh, PLK1 PBD inh, PTAP TSG101 blk)
CCCCc1oc2ccccc2c1C(=O)c1cc(I)c(N(CC)CCOCC)c(I)c1	none (no result: USP1-UAF1 inh, PLK1 PBD inh, PTAP TSG101 blk, KAT2A inh)
COCCSc1ccccc1C(=O)Nc1nnc(COC)s1	PLK1 PBD inh 27µM
CN(C)c1ncc2nc(-c3cccs3)c(=O)n(C3CC3)c2n1	KAT2A inh inconclusive (no result: USP1-UAF1 inh, PLK1 PBD inh, PTAP TSG101 blk)
CCN(Cc1ccncc1)S(=O)(=O)c1ccc(C(C)=O)cc1	PLK1 PBD inh 18.9µM, VDR inhibitor inconclusive
Cc1c(Cc2ccc3c(c2)OCO3)sc(NC(=O)C(C)(C)C)c1C#N	none
C/C(=N\N=C(/C)c1cccc(N)c1)c1cccc(N)c1	none (no result: KAT2A inh)
CCn1cc(C(=O)OCC(=O)c2cc(C)n(-c3ccccc3F)c2C)c(=O)c2ccc(C)nc21	PLK1 PBD inh 27µM, VDR inhibitor inconclusive
Cn1c(=O)[nH]c(=O)c2c1nc(SCCO)n2CC(O)COc1ccccc1 (stereo unspecified)	PLK1 PBD inh 24µM
O=C(O)c1cccc(-n2cccc2/C=C2\NC(=O)N(Cc3ccc(F)cc3)C2=O)c1	PLK1 PBD inh inconclusive
CNC(=O)C1CCN(S(=O)(=O)c2c(C)noc2/C=C/N(C)C)CC1	PLK1 PBD inh 27µM, VDR inhibitor inconclusive
C/C(=N\NS(=O)(=O)c1ccc(C(C)(C)C)cc1)c1ccccc1	none
